Source: the supplement of paper PMC12340641
Where a name gives a salt, the structure may show the parent alone.

system: HEK293FT dCK*-IKZF1; assay: relative growth recovery (pomalidomide 10 uM = 100%, DMSO = 0%); higher = more growth rescue (IKZF1 fusion degradation); conditions: compound concentration: 5 uM; AraC concentration: 0.3 uM; overnight pretreatment + 4 days AraC
Summary of the method: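 HEK293FT cells stably expressing an engineered deoxycytidine kinase–IKZF1 fusion were seeded at 300 per well in 384-well plates and given 5 μM compound 2 h later. After overnight incubation at 37 °C, a nucleoside suicide substrate at 0.3 μM was added with medium for 4 days, and on day 5 Hoechst 33342-stained nuclei were counted by whole-well imaging. Growth recovery was normalised per plate between a reference degrader and vehicle, set to 100% and 0% respectively, and the values are means of duplicates run on different days.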

Row | SMILES | relative growth recovery
1 | O=C1c2ccccc2-c2n[nH]c3cccc1c23 [pyrazolanthrone] | -5.03%
2 | CO[C@H]1C[C@@H]2CC[C@@H](C)[C@@](O)(O2)C(=O)C(=O)N2CCCC[C@H]2C(=O)O[C@H]([C@H](C)C[C@@H]2CC[C@@H](O)[C@H](OC)C2)CC(=O)[C@H](C)/C=C(\C)[C@@H](O)[C@@H](OC)C(=O)[C@H](C)C[C@H](C)/C=C/C=C/C=C/1C [Rapamycin] | -7.58%
3 | O=C(Nc1cccc(C(F)(F)F)c1)Nc1ccc(Br)cc1-c1nnn[nH]1 | -2.33%
4 | CC[C@]1(O)C[C@H]2CN(CCc3c([nH]c4ccccc34)[C@@](C(=O)OC)(c3cc4c(cc3OC)N(C=O)[C@H]3[C@@](O)(C(=O)OC)[C@H](OC(C)=O)[C@]5(CC)C=CCN6CC[C@]43[C@@H]65)C2)C1 [Vincristine Sulfate] | -12.2%
5 | OCCCNc1cc(-c2ccnc(Nc3cccc(Cl)c3)n2)ccn1 | -12.8%
6 | Clc1ccc(COC(Cn2ccnc2)c2ccc(Cl)cc2Cl)cc1 (centres undefined) | 0.49%
7 | CC(C)(C)c1ccc(-c2nc3ccccc3[nH]2)cc1 | 11.5%
8 | C(=C\c1ccccc1)/CN1CCN(C(c2ccccc2)c2ccccc2)CC1 | 1.06%
9 | Clc1ccc(C(Cn2ccnc2)OCc2csc3c(Cl)cccc23)c(Cl)c1 (centres undefined) [Sertaconazole nitrate] | 3.33%
10 | CCCCC1OC(=O)c2ccccc21 (centres undefined) [Butylphthalide] | 1.08%
11 | COC1CCN(c2cccc(-c3cc(NC(C)=O)nc(-n4nc(C)cc4C)n3)n2)CC1 | -1.86%
12 | O=C1[C@H]2CCCC[C@H]2C(=O)N1CCCCN1CCN(c2nsc3ccccc23)CC1 [Perospirone] | 13.7%
13 | S=C=Nc1ccc(N=C=S)cc1 | -1.61%
14 | CC[C@H](CO)Nc1nc(Nc2cccc(-c3ccccn3)c2)c2ncn(C(C)C)c2n1 | -2.95%
15 | OCCN1CCN(CCCN2c3ccccc3Sc3ccc(C(F)(F)F)cc32)CC1 [Fluphenazine  HCl] | 5.51%
16 | Oc1c(Br)cc(Br)c2cccnc12 | -2.54%
17 | CCc1nc(N)nc(N)c1-c1ccc(Cl)cc1 | -0.245%
18 | C[C@@H]1CC(=O)c2c(ccc3c2C(=O)c2cccc(O)c2C3=O)C1 [ochromycinone] | -2.08%
19 | COc1cc(NS(=O)(=O)c2ccc(N)cc2)nc(OC)n1 | -4.54%
20 | CC(=O)N(OCc1ccccc1)[C@@H]1c2cc(C#N)ccc2OC(C)(C)[C@H]1O | -0.925%
21 | CCc1c2c(nc3ccc(OC(=O)N4CCC(N5CCCCC5)CC4)cc13)-c1cc3c(c(=O)n1C2)COC(=O)[C@]3(O)CC [Irinotecan HCl] | -15.1%
22 | CC1(C)Oc2ccc(C#N)cc2[C@@H](N2CCCC2=O)[C@@H]1O.CC1(C)Oc2ccc(C#N)cc2[C@H](N2CCCC2=O)[C@H]1O [levcromakalim] | -0.84%
23 | Cc1ccc(-c2ccc(C)cn2)nc1 [abametapir] | 0.52%
24 | CCCNC(=O)NS(=O)(=O)c1ccc(Cl)cc1 | 1.51%
